Assay results as given in PubChem BioAssay (NCATS).
Values without a mark were called inactive. The source made the active and inactive calls. Calls come from the whole dose curve; as a rule, active = well fitted curve in the direction sought with a large enough effect; inconclusive = small, poorly fitted or top-dose-only effect, or another doubt; inactive = no such curve, though single readings can be large or run the other way.

Each compound was assayed against Alpha-galactosidase (Coffea arabica) (UniProt Q42656) (assay: Counterscreen for Glucocerebrosidase Inhibitors: qHTS Assay for Coffee Bean alpha-Galactosidase at pH 4.5 (AID 957;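 note: plate controls were enzyme alone for no effect and no enzyme for full effect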)). Conditions: purified coffee bean alpha-galactosidase, fluorogenic substrate; series mostly up to 76.9 µM; activity change, negative = inhibition: at the top concentration.
Sequence of Alpha-galactosidase (Coffea arabica) (Q42656 whole entry, looked up): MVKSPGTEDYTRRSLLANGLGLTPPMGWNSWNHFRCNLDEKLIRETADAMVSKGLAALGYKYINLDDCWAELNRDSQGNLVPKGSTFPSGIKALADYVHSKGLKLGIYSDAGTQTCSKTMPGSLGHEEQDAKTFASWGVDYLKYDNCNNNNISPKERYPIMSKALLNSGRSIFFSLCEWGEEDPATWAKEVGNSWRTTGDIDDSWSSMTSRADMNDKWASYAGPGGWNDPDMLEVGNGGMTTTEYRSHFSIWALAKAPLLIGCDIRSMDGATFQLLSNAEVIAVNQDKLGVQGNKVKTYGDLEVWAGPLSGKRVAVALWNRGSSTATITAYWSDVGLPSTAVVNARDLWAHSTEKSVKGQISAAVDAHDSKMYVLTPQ
Source text: NIH Chemical Genomics Center [NCGC]
NIH Molecular Libraries Screening Centers Network [MLSCN]
PI Name: Zheng, Wei [NIH]
Alpha-galactosidase is a homodimeric glycoprotein that hydrolyzes the terminal alpha-galactosyl moieties from glycolipids and glycoproteins. Deficiency of this enzyme results in Fabry Disease with progressive accumulation of globotriaosylceramide and other glycosphingolipids in vascular endothelial cells that causes renal failure, myocardial infarction and stroke, and premature death in patients. It has reported that the improper folding and trafficking of alpha-galactosidase resulted from the genetic mutations may account for a significant numbers of Fabry patients. […] We optimized this coffee bean alpha-galactosidase assay in 1536-well plate format as a counter-screen assay for identifying the selective small molecule inhibitors of other lysosomal enzymes.
NCGC Assay Protocol Summary:
This is a fluorogenic enzyme assay with 4-Methylumbelliferyl alpha-D-galactopyranoside as the substrate and green coffee bean […] (from Sigma-Aldrich) as the enzyme preparation. Upon the hydrolysis of this fluorogenic substrate, the resulting product, […]. 4-Methyllumbelliferone, can be excited at 365 nm and emits at 440 nm which can be detected by a standard fluorescence plate reader. Data were normalized to the controls for basal activity (without enzyme) and 100% activity (with enzyme). In the AC50 values were determined from concentration-response data modeled with the standard Hill equation.
Assay buffer: 50 mM citric acid, 0.005% Tween-20, pH 4.5. (pH 5.9 is an optimal condition for this enzyme assay. This assay in pH 4.5 is used for comparison the inhibitor activities with the human alpha-galactosidase assay)
1536-well assay protocol for the coffee bean alpha-galactosidase:
(1) Add 2 ul/well of enzyme (2 nM final)
(2) Add 23 nL compounds in DMSO solution. The final titration was 0.7 nM to 77 uM.
(3) Add 1 ul of substrate (80 uM final)
(4) Incubate at room temperature for 20 min.
(5) Add 2 ul stop solution (1M NaOH and 1M Glycine mixture, pH 10)
(6) Detect the assay plate in a ViewLux plate reader (PerkinElmer) with Ex=365 nm and Em=440nm.
Keywords: Alpha-galactosidase, Fabry Disease, pharmacological chaperone, chaperone therapy, high throughput screening, alpha-galactosidase inhibitor, MLSMR, MLSCN, NIH Roadmap, qHTS and NCGC

| Structure (SMILES) | outcome | activity change, negative = inhibition |
| --- | --- | --- |
| CC(C)NC[C@H](O)COc1ccc(CC(N)=O)cc1 | inactive |  |
| CCSC(=N)N |  | -2.25% |
| CCCn1c(=O)c2[nH]c(-c3ccc(OCC(=O)NCCN)cc3)nc2n(CCC)c1=O |  | -0.167% |
| CC(C)[C@H](NC(=O)OCc1ccccc1)C(=O)N[C@H](C=O)Cc1ccccc1 |  | -1.34% |
| c1ccc2c(c1)CC(N1CCN(c3cccc4c3OCCO4)CC1)C2 |  | -4.53% |
| Nc1ccc(N2C(=O)c3ccccc3C2=O)c(Cl)c1 |  | -1.93% |
| OCc1ccc(-c2nn(Cc3ccccc3)c3ccccc23)o1 |  | -2.46% |
| CC(C)NC[C@@H](O)COc1cccc2ccccc12 | inactive |  |
| O=c1c(O)c(-c2ccc(O)cc2O)oc2cc(O)cc(O)c12 |  | -1.13% |
| COc1ccccc1N1CCN(CCN(C(=O)c2ccc(F)cc2)c2ccccn2)CC1 |  | -0.687% |
| CCN(CC)CCOC(=O)c1cc(Cl)c(N)cc1OC |  | 6.27% |
| CC(C)NC[C@H](O)COc1cccc2[nH]ccc12 |  | -0.446% |
| Nc1cc(Cl)c(NC2=NCCN2)c(Cl)c1 |  | 2.86% |
| COc1ccc(-n2nc(C(F)(F)F)cc2-c2ccc(Cl)cc2)cc1 |  | 1.48% |
| O=C1CC[C@@]2(O)[C@H]3Cc4ccc(O)c5c4[C@@]2(CCN3CC2CC2)[C@@H]1O5 |  | -1.65% |
| N#CC(C#N)=C(N)/C(C#N)=C/c1ccc(O)cc1 |  | -0.816% |
| C=CC[C@H](N)C(=O)O |  | -3.01% |
| N=C(N)c1ccc(OCCCCCOc2ccc(C(=N)N)cc2)cc1 (tested in a mixture with another compound) |  | -2.46% |
| O=C1Nc2ccc(I)cc2/C1=C/c1cc(Br)c(O)c(Br)c1 |  | -3.6% |
| O=C(CCc1ccc(O)cc1)c1c(O)cc(O)cc1O |  | 0.742% |

| Structure (SMILES) | outcome | activity change, negative = inhibition |
| --- | --- | --- |
| CN1C(=O)CCS(=O)(=O)[C@H]1c1ccc(Cl)cc1 |  | -0.53% |
| Nc1c(S(=O)(=O)O)cc(Nc2ccc(Nc3nc(Cl)nc(Nc4ccc(S(=O)(=O)O)cc4)n3)c(S(=O)(=O)O)c2)c2c1C(=O)c1ccccc1C2=O |  | -2.98% |
| CC(=O)C(C)=O |  | 0.756% |
| NCCSSCCN |  | 1.84% |
| N=C(N)SCCc1cnc[nH]1 |  | -0.0372% |
| CCn1c(=O)[nH]c2cc(Cl)c(Cl)cc21 |  | -2.38% |
| CN1CCN(c2ccc3ccccc3n2)CC1 |  | -0.171% |
| N#C/C(=C\c1ccc(O)c(O)c1)C(=O)NCc1ccccc1 |  | -2.04% |
| N[C@H](C(=O)O)[C@H](O)C(=O)O |  | -0.146% |
| Cn1c(=O)[nH]c2ncn(C)c2c1=O |  | 2.16% |
| NC(=O)c1cccc(N)c1 |  | 0.373% |
| CN1CCc2cc(NC(=O)Nc3cccnc3)ccc21 |  | -1.35% |
| O=Nc1c(-c2c(O)[nH]c3ccccc23)[nH]c2ccccc12 |  | -3.76% |
| N=C(N)SCCc1ccc(CCSC(=N)N)cc1 |  | -1.9% |
| NOCC(=O)O |  | -2.58% |
| COc1ccc2c(c1)c(CC(=O)O)c(C)n2Cc1ccc(Cl)cc1 |  | -4.78% |
| CC(C)Cn1c(=O)n(C)c(=O)c2[nH]cnc21 |  | -0.406% |
| CNc1cc(NS(=O)(=O)c2ccc(N)cc2)nc(NC)n1 |  | -0.902% |
| CC(C)[C@@]1(NC(=O)[C@@H]2C[C@H]3c4cccc5[nH]cc(c45)C[C@@H]3N(C)C2)O[C@@]2(O)[C@H]3CCCN3C(=O)[C@H](Cc3ccccc3)N2C1=O |  | -5.07% |
| Brc1ccc([C@H]2CN3CCSC3=N2)cc1 |  | -8.35% |
